Data taken from PubChem BioAssay (Tox21).
Several values for one entry are separate records, joined by “and”; a condition that tells them apart may be missing. Identical values can stand only once. Inconclusive results are not listed. A call without a number means that no potency is given here. Some compounds were tested as several samples or in several runs, with calls that do not always agree. Activity calls are given as the source filed them. Unless noted, calls come from the whole dose curve; as a rule, active = well fitted curve in the direction sought with a large enough effect in the repeat runs; inconclusive = weak or mixed curves; inactive = no such curve, though single readings can be large; an effect the other way counts as inactive or inconclusive.

Experiments:
[1] = target: Thyrotropin receptor (Homo sapiens) (UniProt P16473); experiment: qHTS assay to identify small molecule antagonists of the thyroid stimulating hormone receptor (TSHR) signaling pathway (AID 1259385; calls by dose curve; note: nearly all actives have a fitted effect of over 20% in size)
Thyrotropin receptor (Homo sapiens), sequence (P16473 whole entry, looked up): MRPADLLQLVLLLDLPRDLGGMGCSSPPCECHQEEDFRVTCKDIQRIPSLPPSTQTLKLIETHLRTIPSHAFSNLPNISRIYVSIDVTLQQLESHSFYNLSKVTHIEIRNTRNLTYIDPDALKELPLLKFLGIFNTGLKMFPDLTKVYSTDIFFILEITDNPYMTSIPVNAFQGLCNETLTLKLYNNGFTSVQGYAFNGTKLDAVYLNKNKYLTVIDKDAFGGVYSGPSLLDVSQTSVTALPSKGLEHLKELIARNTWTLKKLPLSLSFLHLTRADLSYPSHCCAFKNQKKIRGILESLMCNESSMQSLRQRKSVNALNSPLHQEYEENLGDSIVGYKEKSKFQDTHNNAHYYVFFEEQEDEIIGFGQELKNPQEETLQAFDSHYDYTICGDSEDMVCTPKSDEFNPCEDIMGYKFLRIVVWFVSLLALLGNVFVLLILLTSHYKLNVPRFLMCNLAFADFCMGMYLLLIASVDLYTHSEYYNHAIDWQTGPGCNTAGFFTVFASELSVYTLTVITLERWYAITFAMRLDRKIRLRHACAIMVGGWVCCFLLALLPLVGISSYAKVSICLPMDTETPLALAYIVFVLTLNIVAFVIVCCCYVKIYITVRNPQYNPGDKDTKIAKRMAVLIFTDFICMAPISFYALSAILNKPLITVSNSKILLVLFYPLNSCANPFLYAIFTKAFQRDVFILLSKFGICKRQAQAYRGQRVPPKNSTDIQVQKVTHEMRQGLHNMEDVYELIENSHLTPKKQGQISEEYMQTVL
Procedure, shortened: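 TSHR-HEK293 cells were plated and held 18 h at 37C/5% CO2, then given compound plus Ro20-1724 and stimulated with TSH at 1.5 ng/mL final. After 30 min at room temperature, cAMP was detected with cAMP-d2/anti-cAMP-cryptate (1 h) by fluorescence.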

[2] = qHTS assay to identify small molecule agonists of the estrogen receptor alpha (ER-alpha) signaling pathway in the presence of an antagonist - cell viability counter screen (AID 1259386);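 note: cells exposed to compounds for 22 h at 37 °C before the viability read; nearly all actives have a fitted effect of over 30% in size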; note: potency is the fitted concentration of half-maximal effect
Procedure, shortened: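 Steps: 5-day stripped-FBS culture; seed and incubate 24hr; add ICI-182,780 (10.0nM final); pin 15-point compound titration; incubate 22hr at 37C; add CellTiter-Fluor at 21hr; read fluorescence.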

[3] = target: Progesterone receptor (Homo sapiens) (UniProt P06401); experiment: qHTS assay to identify small molecule antagonists of the progesterone receptor (PR) signaling pathway (AID 1346795; active = well fitted inhibition curve with a large enough effect in the signal ratio in the repeat runs, not every such curve was filed as active; the % refers to the signal ratio; note: potency is the fitted concentration of half-maximal effect)
Progesterone receptor (Homo sapiens), sequence (P06401 whole entry, looked up): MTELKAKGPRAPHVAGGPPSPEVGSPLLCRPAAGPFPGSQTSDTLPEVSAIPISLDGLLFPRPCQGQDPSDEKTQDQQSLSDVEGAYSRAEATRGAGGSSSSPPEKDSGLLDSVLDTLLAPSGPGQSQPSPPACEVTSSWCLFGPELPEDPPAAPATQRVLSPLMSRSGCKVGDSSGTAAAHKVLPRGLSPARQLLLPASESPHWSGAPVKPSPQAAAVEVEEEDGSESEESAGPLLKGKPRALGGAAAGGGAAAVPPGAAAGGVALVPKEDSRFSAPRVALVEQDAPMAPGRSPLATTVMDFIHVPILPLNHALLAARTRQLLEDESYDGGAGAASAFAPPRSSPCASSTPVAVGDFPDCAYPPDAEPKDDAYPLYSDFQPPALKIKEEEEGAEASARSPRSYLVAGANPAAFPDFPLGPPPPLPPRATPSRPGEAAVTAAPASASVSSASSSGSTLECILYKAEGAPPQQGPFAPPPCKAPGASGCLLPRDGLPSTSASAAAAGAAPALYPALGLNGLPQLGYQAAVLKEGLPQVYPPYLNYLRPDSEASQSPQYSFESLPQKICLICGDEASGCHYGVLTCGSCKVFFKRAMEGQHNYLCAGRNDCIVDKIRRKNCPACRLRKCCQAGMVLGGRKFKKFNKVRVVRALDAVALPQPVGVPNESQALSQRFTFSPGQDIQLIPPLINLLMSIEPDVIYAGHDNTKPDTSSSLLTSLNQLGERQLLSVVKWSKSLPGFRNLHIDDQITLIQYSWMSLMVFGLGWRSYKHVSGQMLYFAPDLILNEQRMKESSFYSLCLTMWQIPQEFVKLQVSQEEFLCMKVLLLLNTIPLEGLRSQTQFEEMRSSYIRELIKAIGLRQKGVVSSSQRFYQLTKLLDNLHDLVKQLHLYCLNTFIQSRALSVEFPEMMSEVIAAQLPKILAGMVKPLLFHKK
Procedure, shortened: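 After 6 hr plating at 37C in 2% stripped-serum medium, PR-UAS-bla HEK293T cells got compounds, then 1 nM R5020. Sixteen hours later, LiveBLAzer substrate was applied for 2 hr at room temperature and fluorescence was recorded.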

[4] = qHTS assay to identify small molecule antagonists of the progesterone receptor (PR) signaling pathway - cell viability counter screen (AID 1346798); note: series mostly up to about 92 µM; nearly all actives have a fitted effect of over 50% in size
Procedure, shortened: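 Viability was determined by ATP-based luminescence (CellTiter-Glo) in PR-UAS-bla HEK293T cells cultured in 2% charcoal-stripped serum and incubated 16 hr with compounds under R5020 stimulation.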

[5] = qHTS assay to identify small molecule agonists of the progesterone receptor (PR) signaling pathway - cell viability counter screen (AID 1346799; calls by dose curve; note: nearly all actives have a fitted effect of over 45% in size; note: potency is the fitted concentration of half-maximal effect)
Procedure, shortened: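 Viability was scored by ATP luminescence (CellTiter-Glo, 30 min, room temperature) in the same wells used for the reporter readout, after 16 hr compound exposure of PR-UAS-bla HEK293T cells.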

[6] = qHTS assay to identify small molecule antagonists of the TGF-beta/Smad signaling pathway - cell viability counter screen (AID 1346824); note: nearly all actives have a fitted effect of over 50% in size
Procedure, shortened: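 SBE-bla HEK 293T cells were plated overnight at 37 C, then given compounds in DMSO plus TGF-beta1 (added as 0.25 ng/mL solution) for 5 hr. After the bla read, CellTiter-Glo was added to the same wells and luminescence read after 30 min at room temperature.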

[7] = qHTS assay to identify small molecule agonists of the TGF-beta/Smad signaling pathway - cell viability counter screen (AID 1346829); note: top concentration of the series differs between compounds; nearly all actives have a fitted effect of over 45% in size
Procedure, shortened: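 Cytotoxicity counter screen: CellTiter-Glo luminescence (30 min, room temperature) measured in the SBE-bla HEK 293T reporter wells after 5 hr compound treatment at 37 C and the 2 hr substrate step.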

[8] = qHTS assay to identify small molecule agonists of the TGF-beta/Smad signaling pathway (AID 1346859; active = well fitted activation curve with a large enough effect in the signal ratio in the repeat runs, not every such curve was filed as active; the % refers to the signal ratio; note: series mostly up to about 77 µM)
Procedure, shortened: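 Dual-wavelength fluorescence (460/530 nm emission) quantified beta-lactamase expression under the Smad binding element in HEK 293T cells following 5 hr compound treatment at 37 C.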

[9] = target: Thyrotropin-releasing hormone receptor (Homo sapiens) (UniProt P34981); experiment: qHTS assay to identify small molecule antagonists of the thyrotropin-releasing hormone receptor (TRHR) signaling pathway (AID 1346877; active = well fitted inhibition curve with a large enough effect in the repeat runs, not every such curve was filed as active; note: potency is the fitted concentration of half-maximal effect)
Thyrotropin-releasing hormone receptor (Homo sapiens), sequence (P34981 whole entry, looked up): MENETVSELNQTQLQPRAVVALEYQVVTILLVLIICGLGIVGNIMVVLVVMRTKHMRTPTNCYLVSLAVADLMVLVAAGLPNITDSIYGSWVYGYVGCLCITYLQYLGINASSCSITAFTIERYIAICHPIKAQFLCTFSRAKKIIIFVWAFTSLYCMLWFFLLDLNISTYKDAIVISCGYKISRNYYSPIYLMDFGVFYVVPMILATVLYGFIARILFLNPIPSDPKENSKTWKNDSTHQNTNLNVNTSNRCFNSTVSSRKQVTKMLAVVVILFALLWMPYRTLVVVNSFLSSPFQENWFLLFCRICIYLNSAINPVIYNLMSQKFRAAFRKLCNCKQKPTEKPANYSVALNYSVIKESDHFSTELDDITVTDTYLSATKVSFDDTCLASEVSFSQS
Procedure, shortened: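 Human TRHR in HEK293 cells; inhibition of the intracellular calcium rise triggered by 1 nM TRH was followed by fluorescence over 3 min. Compounds were run at 15 concentrations, three replicates each.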

[10] = target: Thyrotropin-releasing hormone receptor (Homo sapiens) (UniProt P34981); experiment: qHTS assay to identify small molecule agonists of the thyrotropin-releasing hormone receptor (TRHR) signaling pathway (AID 1346891; calls by dose curve; note: potency is the fitted concentration of half-maximal effect;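 for activation: HEK293 cells expressing TRHR with calcium dye readout; series mostly up to about 58 µM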)
Procedure, shortened: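 Kinetic fluorescence (3 min, 1 s intervals) reported intracellular calcium after compound transfer onto TRHR-Hek293 cells pre-loaded with dye for 2 h at 37 °C.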

[11] = Human pregnane X receptor (PXR) small molecule agonists, qHTS cell viability counter screen (AID 1346977); note: nearly all actives have a fitted effect of over 50% in size; note: potency is the fitted concentration of half-maximal effect
Procedure, shortened: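 HepG2 cells stably carrying the PXR-Luc reporter are cultured with 5% charcoal-stripped FBS and treated with compounds for 24hr. CellTiter-Fluor is added at 23hr and fluorescence is read after 1hr.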

[12] = Caspase-3/7 induction in HepG2 cells by small molecules, qHTS assay (AID 1346978); note: nearly all actives have a fitted effect of over 15% in size; note: potency is the fitted concentration of half-maximal effect
Procedure, shortened: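 Wild-type HepG2 cells (2,000/well) were settled 5 h at 37 C, 5% CO2, then exposed to compounds in DMSO for 17 h. Caspase-3/7 activity was read by luminescence 30 min after adding Caspase-Glo 3/7 reagent at room temperature.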

[13] = Caspase-3/7 induction in CHO-K1 cells by small molecules, qHTS assay (AID 1346980); note: nearly all actives have a fitted effect of over 15% in size
Procedure, shortened: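 Wild-type cells were seeded at 1,500 per well and settled 5 hr at 37 C, 5% CO2, then exposed to DMSO-dissolved compounds for 17 hr. Caspase-Glo 3/7 reagent was added, and luminescence was read after 30min at room temperature.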

[14] = Caspase-3/7 induction in HepG2 cells by small molecules, qHTS cell viability counter screen (AID 1346981); note: nearly all actives have a fitted effect of over 30% in size; note: potency is the fitted concentration of half-maximal effect
Procedure, shortened: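 The parent HepG2 line is plated at 2,000 cells per well and rested 5 hr before compound pinning from DMSO stocks. Following a 16-hr treatment at 37 C, a fluorogenic live-cell substrate (CellTiter-Fluor) reports viability after 1 hr.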

[15] = target: Nuclear receptor subfamily 1 group I member 2 (Homo sapiens) (UniProt O75469); experiment: Human pregnane X receptor (PXR) small molecule agonists, qHTS assay (AID 1346982); note: nearly all actives have a fitted effect of over 35% in size; note: potency is the fitted concentration of half-maximal effect
Nuclear receptor subfamily 1 group I member 2 (Homo sapiens), sequence (O75469 whole entry, looked up): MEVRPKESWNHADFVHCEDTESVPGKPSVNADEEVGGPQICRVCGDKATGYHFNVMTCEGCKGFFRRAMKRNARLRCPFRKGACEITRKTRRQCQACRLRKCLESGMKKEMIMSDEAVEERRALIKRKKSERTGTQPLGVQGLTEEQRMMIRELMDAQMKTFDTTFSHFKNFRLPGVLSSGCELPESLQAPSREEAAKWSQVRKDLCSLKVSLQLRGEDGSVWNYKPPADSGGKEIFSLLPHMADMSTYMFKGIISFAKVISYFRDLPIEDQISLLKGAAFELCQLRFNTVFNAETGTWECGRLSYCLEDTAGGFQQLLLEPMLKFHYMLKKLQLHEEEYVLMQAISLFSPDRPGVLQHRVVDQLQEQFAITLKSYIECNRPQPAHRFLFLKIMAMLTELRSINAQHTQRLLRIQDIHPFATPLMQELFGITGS
Procedure, shortened: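 After plating in 5% charcoal-stripped FBS and a 5 hr rest, PXR-Luc HepG2 cells received compounds in DMSO. Following 24 hr at 37 C, ONE-Glo was added and light output read.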

[16] = target: Progesterone receptor (Homo sapiens) (UniProt P06401); experiment: qHTS assay to identify small molecule agonists of the progesterone receptor (PR) signaling pathway (AID 1346784; calls by dose curve; note: nearly all actives have a fitted effect of over 30% in size)
Procedure, shortened: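 The screen uses PR-UAS-bla HEK 293T cells in charcoal-stripped serum (2%). Compounds are applied for 16 hr at 37C after a 6 hr pre-incubation, and reporter activity is detected with a FRET beta-lactamase substrate after 2 hr at room temperature.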

[17] = Caspase-3/7 induction in CHO-K1 cells by small molecules, qHTS cell viability counter screen (AID 1346979); note: nearly all actives have a fitted effect of over 35% in size; note: potency is the fitted concentration of half-maximal effect
Procedure, shortened: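 Seeding: 1,500 CHO-K1 cells/well. Rest: 5hr, 37C. Treatment: compounds in DMSO, 16hr. Read: CellTiter-Fluor, 1hr, fluorescence.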

Structure (SMILES) | outcome [1] | Potency [2] | Potency [3] | Potency [4] | Potency [5] | Potency [6] | Potency [7] | outcome [8] | Potency [9] | Potency [10] | Potency [11] | Potency [12] | Potency [13] | Potency [14] | Potency [15] | Potency [16] | Potency [17]
CC(C)(c1cc(Cl)c(O)c(Cl)c1)c1cc(Cl)c(O)c(Cl)c1 | inactive | inactive | 7.7 µM (active) | inactive | inactive | inactive | inactive | inactive | 30.1 µM (active) | 34.7 µM (active) | inactive | inactive | inactive | inactive | 54.5 µM (active) and 43.3 µM (active) | – | –
c1ccc(P(c2ccccc2)c2ccccc2)cc1 | inactive | inactive | – | inactive | inactive | inactive | inactive | inactive | inactive | inactive | inactive | inactive | inactive | inactive | 55.5 µM (active) and 30.6 µM (active) | inactive | inactive
C=CCc1ccc(OC)cc1 | inactive | inactive | inactive | inactive | inactive | inactive | inactive | inactive | inactive | inactive | inactive | inactive | inactive | inactive | inactive | – | –
Cc1c(COC(=O)[C@@H]2[C@H](/C=C(\Cl)C(F)(F)F)C2(C)C)cccc1-c1ccccc1 | inactive | inactive | inactive | – | inactive and 54.3 µM (active) | inactive | inactive | inactive | – | – | inactive | inactive | inactive | inactive | 26.7 µM (active) and inactive | inactive | –
C#CCOS(=O)OC1CCCCC1Oc1ccc(C(C)(C)C)cc1 (centres undefined) | inactive | 30.7 µM (active) and 48.6 µM (active) | – | inactive | – | inactive | inactive | inactive | inactive | inactive | 7.08 µM (active) and 7.7 µM (active) | inactive | inactive | – | 8.64 µM (active) and 6.86 µM (active) | inactive | –
CCOc1cc(Oc2ccc(C(F)(F)F)cc2Cl)ccc1[N+](=O)[O-] | inactive | inactive | 15.5 µM (active) and 13.7 µM (active) | inactive | – | inactive | inactive | inactive | inactive | inactive | inactive | inactive | inactive | inactive | 27.6 µM (active) and 17.2 µM (active) | inactive | –
Cc1ccc2c(c1N)C(=O)c1ccccc1C2=O | inactive | 27 µM (active) and 27.3 µM (active) | – | inactive | inactive | inactive | inactive | inactive | inactive | inactive | 19.1 µM (active) and 27.3 µM (active) | inactive | inactive | 30.3 µM (active) and 48.6 µM (active) | 4.28 µM (active) and 1.93 µM (active) | inactive | 48 µM (active) and 54.5 µM (active)
Cc1ccc(OP(=O)(Oc2ccc(C)cc2)Oc2ccc(C)cc2)cc1 | inactive | inactive | 15.4 µM (active) | – | inactive | inactive | inactive | inactive | inactive | inactive | inactive | 967 nM (active) and inactive | inactive | inactive | 5.44 µM (active) and 13.7 µM (active) | inactive | –
CC1(C)C(C=C(Cl)Cl)C1C(=O)OC(C#N)c1cccc(Oc2ccccc2)c1 (centres undefined) | inactive | inactive | – | inactive | inactive | inactive | inactive | inactive | inactive | inactive | inactive | inactive | inactive | inactive | 2.73 µM (active) | inactive | –
COP(=S)(OC)Oc1cc(Cl)c(Cl)cc1Cl | inactive | inactive | inactive | inactive | inactive | inactive | inactive | inactive | inactive | inactive | inactive | inactive | inactive | inactive | 30.4 µM (active) and inactive | – | inactive
Oc1c(Cl)c(Cl)c(Cl)c(Cl)c1Cl | inactive | inactive | 59.9 µM (active) and 48.6 µM (active) | inactive | – | inactive | inactive | inactive | inactive | inactive | – | inactive | inactive | inactive | 59.9 µM (active) and 54.5 µM (active) | inactive | –
C=CC(=O)OCCO | inactive | inactive | inactive | inactive | inactive | inactive | inactive | inactive | inactive | inactive | inactive | inactive | inactive | inactive | inactive | – | 55.3 µM (active)
CCCCCCCCC(=O)NCc1ccc(O)c(OC)c1 | inactive | inactive | 48.6 µM (active) | – | – | inactive | inactive | inactive | – | – | inactive | inactive | inactive | inactive | 27.3 µM (active) and inactive | inactive | inactive
N#Cc1cc(Br)c(O)c(Br)c1 | inactive | inactive | inactive | – | – | inactive | inactive | inactive | inactive | inactive | inactive | inactive | inactive | inactive | 68.5 µM (active) and inactive | inactive | –
ClC1C(Cl)C(Cl)C(Cl)C(Cl)C1Cl (centres undefined) | inactive | inactive | inactive | inactive | inactive | inactive | inactive | inactive | inactive | inactive | inactive | inactive | inactive | inactive | – | – | –
O=C(O)C(F)(F)C(F)(F)C(F)(F)C(F)(F)C(F)(F)C(F)(F)C(F)(F)F | inactive | inactive | inactive | inactive | – | inactive | inactive | inactive | inactive | inactive | inactive | inactive | inactive | inactive | inactive | inactive | –
CCCCCc1cc(O)cc(O)c1 | inactive | inactive | 68.9 µM (active) and 21.7 µM (active) | – | – | inactive | inactive | inactive | inactive | inactive | inactive | inactive | inactive | 48.6 µM (active) | 61.4 µM (active) and 30.6 µM (active) | inactive | –
